KDM5B inhibitor: inhibitors of human KDM5B histone demethylase. Q9UGL1. KDM5B demethylase, FDH-coupled NADH fluorescence (FDH is formaldehyde dehydrogenase). Potency, µM (doses to about 57.7 µM), actives largely listed as inhibitors. 220,000 tested, 2.6% active. AID 1347165; active = well fitted inhibition curve with a large enough effect; note: nearly all actives have a fitted effect of over 70% in size
Target sequence (Q9UGL1 whole entry, looked up): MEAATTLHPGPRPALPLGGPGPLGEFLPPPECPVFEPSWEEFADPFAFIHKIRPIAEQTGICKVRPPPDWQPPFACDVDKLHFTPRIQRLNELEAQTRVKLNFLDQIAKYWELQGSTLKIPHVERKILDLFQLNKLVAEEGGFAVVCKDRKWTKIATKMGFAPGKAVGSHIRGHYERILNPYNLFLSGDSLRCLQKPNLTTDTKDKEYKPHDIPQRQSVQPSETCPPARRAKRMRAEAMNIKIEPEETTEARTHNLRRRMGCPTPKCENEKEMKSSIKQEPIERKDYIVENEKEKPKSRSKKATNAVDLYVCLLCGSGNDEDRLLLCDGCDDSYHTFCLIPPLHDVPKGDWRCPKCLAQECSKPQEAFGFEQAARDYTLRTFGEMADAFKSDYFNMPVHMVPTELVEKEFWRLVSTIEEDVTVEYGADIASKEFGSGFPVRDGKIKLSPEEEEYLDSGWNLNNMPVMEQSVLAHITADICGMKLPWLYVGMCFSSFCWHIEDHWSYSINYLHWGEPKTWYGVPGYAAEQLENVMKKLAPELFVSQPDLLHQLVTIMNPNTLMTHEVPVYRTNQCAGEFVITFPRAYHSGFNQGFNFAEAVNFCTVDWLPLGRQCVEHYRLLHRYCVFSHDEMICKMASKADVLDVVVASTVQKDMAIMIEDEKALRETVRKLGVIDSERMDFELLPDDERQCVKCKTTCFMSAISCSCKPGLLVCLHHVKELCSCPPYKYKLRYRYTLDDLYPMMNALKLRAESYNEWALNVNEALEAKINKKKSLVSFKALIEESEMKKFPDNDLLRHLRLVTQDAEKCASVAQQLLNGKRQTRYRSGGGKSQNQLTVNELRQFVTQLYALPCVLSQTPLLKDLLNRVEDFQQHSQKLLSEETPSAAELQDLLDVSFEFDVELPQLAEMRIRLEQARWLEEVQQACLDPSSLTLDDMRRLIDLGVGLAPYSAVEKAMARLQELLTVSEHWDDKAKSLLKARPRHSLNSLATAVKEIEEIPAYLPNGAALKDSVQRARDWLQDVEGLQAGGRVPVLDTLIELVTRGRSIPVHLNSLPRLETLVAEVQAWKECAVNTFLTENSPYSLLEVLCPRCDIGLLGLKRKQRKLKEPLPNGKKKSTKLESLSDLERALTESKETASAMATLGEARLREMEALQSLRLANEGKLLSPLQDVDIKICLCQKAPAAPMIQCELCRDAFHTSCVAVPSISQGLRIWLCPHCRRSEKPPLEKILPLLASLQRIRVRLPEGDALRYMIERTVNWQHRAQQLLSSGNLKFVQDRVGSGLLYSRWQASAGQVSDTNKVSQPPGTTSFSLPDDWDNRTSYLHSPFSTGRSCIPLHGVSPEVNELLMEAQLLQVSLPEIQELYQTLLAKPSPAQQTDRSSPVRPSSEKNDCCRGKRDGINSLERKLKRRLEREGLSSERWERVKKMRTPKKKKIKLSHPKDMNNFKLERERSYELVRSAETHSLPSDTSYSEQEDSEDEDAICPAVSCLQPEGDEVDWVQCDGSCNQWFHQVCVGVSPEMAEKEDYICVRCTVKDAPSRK
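Compound dilutions met 200 nM (final) KDM5BΔAP for 10 min at room temperature before substrate addition. The substrate mix held 12.5 µM H3K4me3 with cofactors 25 µM α-ketoglutarate and 50 µM Fe²⁺. NADH signal gain over 30 min defined activity.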
Hits are given with their value; - = inactive; [ ] = remark or other dose. Many of the other results were omitted from the sample, so hits are more common in it than they were.

SMILES	KDM5B inhibitor
Cc1ccc(-c2cc3c(=O)n(CCNC(=O)c4ccc(Cl)cc4)ccn3n2)c(C)c1	-
OCC1CN(c2ccncn2)CC12CCN(Cc1c[nH]c3ccccc13)CC2 (centres undefined)	-
COc1cccc(-c2cc3c(ccn3C)c(C(=O)NCCc3cnc[nH]3)n2)c1OC	40µM
COc1ccc(NC(=O)N2C[C@@H]3C[C@H](C2)c2ccc(NC(=O)c4ccccc4)c(=O)n2C3)cc1	-
CCc1noc(-c2ccn3c(CNC(=O)c4ccc(C)c(C)c4)nnc3c2)n1	3.2µM
CCCCCn1nc(C(=O)N2CCSCC2)c2ccccc2c1=O	-
N#Cc1cccc(NC(=O)O[C@@H]2CO[C@H]3[C@@H]2OC[C@@H]3Nc2nccc(-c3cccc(F)c3)n2)c1	6.31µM
CSc1ccccc1-c1nc(C2CCOC2)no1 (centres undefined)	28.2µM
COC(=O)CNC(=O)C1CCCN(C(=O)c2cc3ccccc3[nH]2)C1 (centres undefined)	-
CC(Oc1ccc(Br)cc1Cl)C(=O)NC1(C#N)CCCCC1 (centres undefined)	-
C=CCNc1nc(C(=O)OC(C)C(=O)Nc2ccc(F)c(F)c2F)cs1 (centres undefined)	-
Cc1ccccc1C(=O)N1CCC(C(=O)Nc2ccc(C(C)C)cc2)CC1	-
O=C(c1ccc(Br)s1)N(Cc1ccc(Br)cc1)C1CC1	-
CCc1ccc(N2CC(c3noc(-c4ccsc4)n3)CC2=O)cc1 (centres undefined)	-
COc1ccc(-c2csc3ncnc(Nc4cc(OC)c(OC)c(OC)c4)c23)cc1	-
O=C(NCC1Cn2cccc2CN1Cc1ccccc1)c1n[nH]c2ccccc12 (centres undefined)	14.1µM
CCN(CC)S(=O)(=O)c1cccc(NCc2ccccc2C#N)c1	-
N#Cc1ccc(/C=N/Nc2nc(Nc3ccccc3)nc(N3CCCCC3)n2)cc1	-
CN1Cc2ccc(N3CCOCC3)nc2C(C)(C(=O)NCCCn2ccnc2)C1 (centres undefined)	31.6µM
CN(C(=O)CN1CCOCC1)C1CCc2nn(C)c(=O)n2CC1 (centres undefined)	-
CC(NC(=O)c1ccc[n+]([O-])c1)c1ccc2ccccc2c1 (centres undefined)	-
Cc1c(-c2cc(C(=O)N3CCC(=O)N(CC4CC4)C(C(C)C)C3)no2)cnn1C (centres undefined)	-
Cc1oc(-c2ccccc2)nc1CC(=O)NCC1CN(C)CCO1 (centres undefined)	-
O=C(c1ccc(OC(F)F)cc1)n1ccccc1=NC1CCCCC1	-
Cc1ccc(-c2ncc(NC(=O)Cc3ccccc3C)cn2)cc1	-
SMILES	KDM5B inhibitor
Cc1cccc(CNC(=O)c2cc(-c3ccncc3)nc3ccccc23)c1	-
CSc1ccc(-c2ccc3c(c2)C(=O)N2CCN(C(=O)C4CCCCC4)C[C@@H]2C(=O)N3)cc1	28.2µM
Cn1cnc(S(=O)(=O)NCCc2noc(-c3ccccc3)n2)c1	-
CCc1ccc(-n2cccc2)cc1	-
Cc1nnc(-c2cc(-c3cnn(C)c3)ccn2)n1C1CCCCC1	-
COc1cccc(CN(C)CC(C#N)CCC#N)c1OC (centres undefined)	-
COCCNc1ncccc1-c1noc([C@@H]2CCCN2C2CCOCC2)n1	40µM
CCc1ccc(-c2nc(C3CC(=O)N(c4ccc(Cl)cc4)C3)no2)cc1 (centres undefined)	-
O=C(C1CC(=O)N(C2CC2)C1)N1CCC(Oc2cccnc2)CC1 (centres undefined)	-
COCCN1C(=O)[C@H]2CN(Cc3cc(OC)ccc3OC)C[C@H]2C1=O	-
CO[C@H]1C(=O)N(C2CCNCC2)[C@H]1c1ccncc1	-
CC(NC(N)=S)c1ccccc1 (centres undefined)	-
COc1ccc(C(=O)N2C[C@@H](CO)[C@H](c3ccncc3)C2)cc1	-
CCN(CC)CCNC(=O)Cc1n[nH]c(=O)c2ccccc12	-
CCCCC(CC)CNC(=O)CCC(=O)NC1CCCCCCCCCCC1 (centres undefined)	-
CNC(=O)CCn1ncc2cc(OCc3ccccc3-c3cncc(OC)c3)ccc21	-
CCCCNC(=O)CCn1nc(-c2ccc(Cl)cc2)c2ccccc2c1=O	-[11.5 µM]
O=C1CCN(C(=O)Cc2cccc(F)c2)CCOCCN1	-
O=C(CCC1CCCN(S(=O)(=O)c2ccccc2)C1)N1CCc2ccccc2C1 (centres undefined)	22µM
COc1ccc(-c2noc(-c3nnn4c3COC(c3ccc(Cl)cc3)C4)n2)cc1F (centres undefined)	-
Cc1cc(C(=O)OCC(=O)Nc2ccc(Br)c(C)c2)c2ccccc2n1	-
O=C(N[C@H](C1CCNCC1)C1CC(O)C1)c1ccccc1C(F)(F)F (some centres undefined)	-
Cc1ccc(-c2cc3c(=O)n(CCNC(=O)c4cccc(Cl)c4)ccn3n2)cc1C	-
O=C(NCc1nnc2ccc(-c3ccccc3)nn12)c1cccc(C(F)(F)F)c1	32µM
CN(C)c1nc(OCC#N)nc(N2CCOCC2)n1	-
COc1cccc(C(O)c2nc(C(=O)Nc3ccc(OC)c(OC)c3)c(C)o2)c1 (centres undefined)	-
CC(C)c1noc(-c2ccn3c(CNC(=O)c4ccccc4)nnc3c2)n1	-
Cc1ccc(Cl)cc1NC(=O)Nc1nnc(N(C)Cc2ccccc2)s1	-

Assay outcomes (PubChem BioAssay)
